± gives the standard deviation of the averaged measurements.

Conditions in all cases: concentration: 10 µM; 24 h
Test [1] deals with HCC1569. Nature of the test: cell number relative to DMSO (% of DMSO); higher = more cells (less growth inhibition / toxicity). An outline of the steps: (§1)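 H1.0 nuclear intensity or cell number is stated as percent of the plate control, based on the median of replicates, and HCC1569 values were smoothed for positional effects. These came from HCC1569 and TDF cells treated with compounds at 10 µM for 24 h at 37 °C in triplicate, then fixed in 3.7% formaldehyde and stained with a rabbit anti-H1.0 antibody, an AlexaFluor 647 secondary and DAPI.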

In test [2] the test system is TDF. Described as above. An outline of the steps: as §1
In test [3] the test system is TDF. Kind of test: H1.0 immunofluorescence intensity relative to DMSO (% of DMSO); higher = stronger H1.0 induction, active = 120 or more. An outline of the steps:
as §1

Test [4] relates to HCC1569. Nature of the test: H1.0 immunofluorescence intensity relative to DMSO (% of DMSO); higher = stronger H1.0 induction, active = 140 or more. An outline of the steps: as §1
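Wherever H1.0 immunofluorescence intensity relative to DMSO is given: TDF is a line of transformed human dermal fibroblasts of mesenchymal origin.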
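Wherever cell number relative to DMSO is given: TDF denotes transformed human dermal fibroblasts of mesenchymal origin.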

In the case of `CC[N+](C)(C)Cc1ccccc1Br.Cc1ccc(S(=O)(=O)[O-])cc1` [Bretylium tosylate], the cell number came to 83.4 in the test with HCC1569 [1] and 80.2 with TDF [2]. Further, the H1.0 immunofluorescence intensity in the test on TDF [3] was 105 (inactive); in the test with HCC1569 [4], 103 (inactive).

Take `COc1cc(C(=O)NS(=O)(=O)c2ccccc2C)ccc1Cc1cn(C)c2ccc(NC(=O)OC3CCCC3)cc12` [Zafirlukast]: the cell number amounted to 101 in the test on HCC1569 [1] and 110 with TDF [2]. Also, the H1.0 immunofluorescence intensity with TDF [3] was 90.1 (inactive); with HCC1569 [4] it was 105 (inactive).

For the compound `CC(C)(C)c1ccc(S(=O)(=O)C=CC#N)cc1`, the cell number in the test on HCC1569 [1] amounted to 50.3; with TDF [2] it was 92.1. For the same compound, the H1.0 immunofluorescence intensity in the test on TDF [3] was 98.3 (inactive); with HCC1569 [4], 135 (inactive).

Regarding `O=C(O)c1ccccc1Nc1cccc(C(F)(F)F)c1` [Flufenamic acid], the cell number amounted to 103 in the test on HCC1569 [1] and 105 in the test with TDF [2]. Further, the H1.0 immunofluorescence intensity in the test on TDF [3] is 91.9 (inactive); in the test with HCC1569 [4], 106 (inactive).

On to `COC(=O)C1=C(C)NC(C)=C(C(=O)OCCCN2CCC(c3ccccc3)(c3ccccc3)CC2)C1c1cccc([N+](=O)[O-])c1` (stereo not drawn) [Niguldipine], for which the cell number in the test with HCC1569 [1] worked out at 88.2; in the test with TDF [2] it was 99. Besides, the H1.0 immunofluorescence intensity in the test with TDF [3] is 98.5 (inactive); in the test with HCC1569 [4], 126 (inactive).

On to `CCCCCCC=CCCCCCCCCC(=O)O` [10(Z)-Heptadecenoic acid], for which the values for the cell number in the test with HCC1569 [1] and with TDF [2] were 99.6 and 95.4, respectively. Further, the H1.0 immunofluorescence intensity in the test on TDF [3] was 101 (inactive); in the test with HCC1569 [4], 102 (inactive).

Turning to `O=C(C=Cc1ccc(O)cc1)CC(=O)C=Cc1ccc(O)cc1` [bis-demethoxycurcumin], the cell number in the test on HCC1569 [1] is 82.7; in the test with TDF [2], 98.6. In addition, the H1.0 immunofluorescence intensity in the test with TDF [3] is 92.7 (inactive); with HCC1569 [4], 104 (inactive).

For the compound `c1ccc(-c2[nH]ncc2-c2ccnc3ccccc23)nc1`, the results for the cell number in the test on HCC1569 [1] and with TDF [2] were 98 and 107, respectively. In addition, the H1.0 immunofluorescence intensity in the test on TDF [3] was 94.8 (inactive); in the test on HCC1569 [4], 102 (inactive).

`COc1ccc(CC2c3cc(OC)c(OC)cc3CC[N+]2(C)CCC(=O)OCCCCCOC(=O)CC[N+]2(C)CCc3cc(OC)c(OC)cc3C2Cc2ccc(OC)c(OC)c2)cc1OC.O=S(=O)([O-])c1ccccc1.O=S(=O)([O-])c1ccccc1` (stereo not drawn) [Atracurium besylate]: the cell number in the test with HCC1569 [1] was 98.9; in the test on TDF [2], 103. The H1.0 immunofluorescence intensity in the test with TDF [3] is 94.5 (inactive); in the test on HCC1569 [4], 110 (inactive).

For `C[N+](C)(C)CCOC(=O)CCC(=O)OCC[N+](C)(C)C` [Succinylcholine], the cell number came out at 100 with HCC1569 [1] and 101 with TDF [2]. The H1.0 immunofluorescence intensity in the test on TDF [3] was 99.9 (inactive); in the test on HCC1569 [4], 101 (inactive).

Regarding `CC(C)(Sc1ccc(CCN(CCCCC2CCCCC2)C(=O)NC2CCCCC2)cc1)C(=O)O`, the values for the cell number with HCC1569 [1] and in the test on TDF [2] were 101 and 107, respectively. Besides, the H1.0 immunofluorescence intensity with TDF [3] was 95.7 (inactive); with HCC1569 [4], 87.6 (inactive).

For the compound `C=CCSC[C@H](N)C(=O)O` [(2R)-3-(allylsulfanyl)-2-aminopropanoic acid], the cell number in the test with HCC1569 [1] came out at 103; with TDF [2], 95.1. The H1.0 immunofluorescence intensity is 88.7 (inactive) with TDF [3] and 90.1 (inactive) in the test with HCC1569 [4].

Regarding `Cc1ccc(N(CC2=NCCN2)c2cccc(O)c2)cc1` [Phentolamine], the figures for the cell number with HCC1569 [1] and in the test on TDF [2] were 107 and 100, respectively. The H1.0 immunofluorescence intensity in the test on TDF [3] is 99.7 (inactive); with HCC1569 [4], 96.6 (inactive).

For `Cl.Cl.NCCNS(=O)(=O)c1cccc2cnccc12` [H-9 dihydrochloride], the cell number with HCC1569 [1] worked out at 102; in the test with TDF [2], 90.7. Further, the H1.0 immunofluorescence intensity in the test on TDF [3] is 107 (inactive); in the test on HCC1569 [4], 100 (inactive).

For the compound `O=C(O)Cc1c[nH]c2ccccc12` [Indole-3-acetic acid], the cell number was 100 with HCC1569 [1] and 102 in the test with TDF [2]. Further, the results for the H1.0 immunofluorescence intensity in the test with TDF [3] and with HCC1569 [4] were 94.5 (inactive) and 84.8 (inactive), respectively.

As for `O=C(O)CO.[NH2-].[NH2-].[Pt+2]` [Nedaplatin], the cell number with HCC1569 [1] was found to be 94.6; in the test on TDF [2] it was 92.6. Besides, the values for the H1.0 immunofluorescence intensity in the test with TDF [3] and in the test on HCC1569 [4] were 96.9 (inactive) and 104 (inactive), respectively.

Consider `O=C(OC1Cc2c(O)cc(O)cc2OC1c1cc(O)c(O)c(O)c1)c1cc(O)c(O)c(O)c1` (stereo not drawn) [Epigallocatechin gallate], for which the values for the cell number in the test with HCC1569 [1] and in the test on TDF [2] were 105 and 97, respectively. Moreover, the H1.0 immunofluorescence intensity was 94.8 (inactive) in the test on TDF [3] and 100 (inactive) with HCC1569 [4].

With `CC1(C)CCC2=C(O1)c1ccccc1C(=O)C2=O` [beta-Lapachone], the cell number with HCC1569 [1] came out at 59.7 ± 36; in the test with TDF [2], 25.4 ± 9.7. Further, the H1.0 immunofluorescence intensity is 114 (inactive) with TDF [3] and 111 (inactive) in the test with HCC1569 [4].

Regarding `Cl.Fc1cccc(CN(C2=NCCN2)c2c(Cl)cccc2Cl)c1` [IMID-4F hydrochloride], the cell number with HCC1569 [1] is 99.4; with TDF [2], 99.7. Moreover, the figures for the H1.0 immunofluorescence intensity in the test with TDF [3] and in the test with HCC1569 [4] were 102 (inactive) and 134 (inactive), respectively.

As to `COc1ccc(/C=C\c2cc(OC)c(OC)c(OC)c2)cc1OP(=O)([O-])[O-].[Na+].[Na+]`, the cell number was 57.8 in the test on HCC1569 [1] and 10.1 in the test with TDF [2]. Moreover, the values for the H1.0 immunofluorescence intensity in the test with TDF [3] and in the test on HCC1569 [4] were 197 (active) and 140 (inactive), respectively.

As to `COC1C(OC(N)=O)C(O)C(Oc2ccc3c(O)c(NC(=O)c4ccc(O)c(CC=C(C)C)c4)c(=O)oc3c2C)OC1(C)C.[Na+]` (stereo not drawn) [Novobiocin.Na], the cell number in the test with HCC1569 [1] turned out to be 103; in the test on TDF [2], 112. Further, the H1.0 immunofluorescence intensity was 95.7 (inactive) in the test with TDF [3] and 103 (inactive) with HCC1569 [4].

As for `C[N+]1(C)CCC(OC(=O)C(c2ccccc2)c2ccccc2)CC1.[I-]` [4-DAMP methiodide], the results for the cell number with HCC1569 [1] and in the test on TDF [2] were 100 and 105, respectively. For the same compound, the H1.0 immunofluorescence intensity with TDF [3] was 98.6 (inactive); in the test with HCC1569 [4], 101 (inactive).
